# Laboratory results reported in the supplement of paper PMC12494721.
# Structures can show the parent of a compound that is named as a salt.
# Columns and labels:
# Conditions in all cases: 20 µM; incubation time: 27 h, anaerobic, 37 °C;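 for the amine columns active = adjusted P below 0.05 in both replicates with a change the same way and a mean fold change under 0.8 or over 1.25; inactive = the rest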
# [1] = system: Clostridium sporogenes DSM 1664; assay: growth (OD595) fold change vs plate DMSO controls (fold change (ratio)); higher = more growth
# Summary of the method: (§1)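 Growth is calculated as fold change against the median of the DMSO control wells on each plate. Readings at 595 nm from anaerobic mGAM cultures (96-well, 27 h, 37 °C) were blank-subtracted, background-corrected with 20 µM compound solutions in water, and converted to OD by a calibration factor of 5. Fold changes above 1.5 were recorded as NA, and results are means of 2 biological replicates.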
# Escherichia coli IAI1 [2] = assay: as above
# Summary of the method: as §1
# [3] = system: Klebsiella aerogenes DSM 30053; assay: as above
# Summary of the method: as §1
# [4] = system: Ruminococcus gnavus DSM 108212; assay: as above
# Summary of the method: as §1
# [5] = system: Klebsiella aerogenes DSM 30053; assay: fold change of Histamine concentration vs plate DMSO controls (fold change (ratio)); higher = more amine produced, active = hit call of the paper (significant change in both replicates, either direction)
# Summary of the method: (§2)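 Each value is the fold change relative to DMSO-only wells on the same plate. Four gut bacterial strains were grown anaerobically in mGAM at 37 °C for 27 h in 80 µL wells, starting at OD 0.1 before a 1:1 dilution, with compounds at 20 µM final (sweeteners 50 µM). Whole cultures were extracted with cold acetonitrile/methanol containing 0.1% formic acid, centrifuged, and amines were quantified by LC–triple-quadrupole MS (dynamic MRM) against external calibration curves with within-batch drift correction. Values are means of 2 biological replicates.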
# [6] = system: Clostridium sporogenes DSM 1664; assay: fold change of Tryptamine concentration vs plate DMSO controls (fold change (ratio)); higher = more amine produced, active = hit call of the paper (significant change in both replicates, either direction)
# Summary of the method: as §2
# [7] = system: Ruminococcus gnavus DSM 108212; assay: as above
# Summary of the method: as §2
# Escherichia coli IAI1 [8] = assay: fold change of Putrescine concentration vs plate DMSO controls (fold change (ratio)); higher = more amine produced, active = hit call of the paper (significant change in both replicates, either direction)
# Summary of the method: as §2
# [9] = system: Klebsiella aerogenes DSM 30053; assay: as above
# Summary of the method: as §2
# Escherichia coli IAI1 [10] = assay: fold change of Cadaverine concentration vs plate DMSO controls (fold change (ratio)); higher = more amine produced, active = hit call of the paper (significant change in both replicates, either direction)
# Summary of the method: as §2
# [11] = system: Klebsiella aerogenes DSM 30053; assay: as above
# Summary of the method: as §2
# [12] = system: Ruminococcus gnavus DSM 108212; assay: fold change of 2-Phenylethylamine concentration vs plate DMSO controls (fold change (ratio)); higher = more amine produced, active = hit call of the paper (significant change in both replicates, either direction)
# Summary of the method: as §2
SMILES,growth [1],growth (Escherichia coli IAI1 [2]),growth [3],growth [4],fold change of Histamine concentration [5],fold change of Tryptamine concentration [6],fold change of Tryptamine concentration [7],fold change of Putrescine concentration (Escherichia coli IAI1 [8]),fold change of Putrescine concentration [9],fold change of Cadaverine concentration (Escherichia coli IAI1 [10]),fold change of Cadaverine concentration [11],fold change of 2-Phenylethylamine concentration [12]
C=CC[C@]1(O)CC[C@H]2[C@@H]3CCC4=CCCC[C@@H]4[C@H]3CC[C@@]21C [Allylestrenol],1.01,1.01,1.06,1.09,0.993 (inactive),1.03 (inactive),1.01 (inactive),0.977 (inactive),0.992 (inactive),0.924 (inactive),1.02 (inactive),1.1 (inactive)
N#CCNC(=O)c1cnccc1C(F)(F)F,1.08,1,0.999,1.12,1.02 (inactive),1 (inactive),1 (inactive),1.01 (inactive),1.01 (inactive),1.03 (inactive),0.997 (inactive),0.951 (inactive)
C[N+]1(C)CCOC(O)(c2ccc(-c3ccc(C4(O)C[N+](C)(C)CCO4)cc3)cc2)C1 (centres undefined) [Hemicholinium bromide],1.04,0.992,1.2,1.27,0.912 (inactive),1.18 (inactive),1.06 (inactive),1.01 (inactive),0.995 (inactive),0.928 (inactive),1.02 (inactive),1.07 (inactive)
CSc1nc(NC(C)C)nc(NC(C)C)n1,0.932,1.01,1.02,0.973,0.971 (inactive),0.943 (inactive),0.955 (inactive),0.946 (inactive),1.04 (inactive),1.01 (inactive),1.03 (inactive),1 (inactive)
Nc1ccncc1 [Dalfampridine],0.947,0.992,1.02,0.985,0.957 (inactive),1 (inactive),1 (inactive),0.968 (inactive),0.989 (inactive),0.957 (inactive),1 (inactive),0.991 (inactive)
CC1(C)C(C=C(Cl)Cl)C1C(=O)OC(C#N)c1ccc(F)c(Oc2ccccc2)c1 (mixture of isomers),0.877,1.01,0.965,1,1.09 (inactive),0.985 (inactive),0.996 (inactive),0.971 (inactive),1.03 (inactive),1.09 (inactive),1.02 (inactive),1.02 (inactive)
C=CCC1(CC(C)C)C(=O)NC(=O)NC1=O [Butalbital],1.07,1.04,0.966,0.589,1.01 (inactive),1 (inactive),1 (inactive),0.995 (inactive),1.01 (inactive),1.02 (inactive),0.997 (inactive),1 (inactive)
O=C(O)CNCP(=O)(O)O,0.851,1.02,0.976,0.965,1.03 (inactive),0.931 (inactive),0.98 (inactive),0.961 (inactive),1.02 (inactive),0.991 (inactive),1.03 (inactive),0.966 (inactive)
COP(N)(=O)SC (centres undefined),1.17,1.07,1.12,1.01,0.935 (inactive),0.998 (inactive),1.05 (inactive),1.05 (inactive),1.01 (inactive),0.966 (inactive),1.02 (inactive),1.06 (inactive)
Nc1c(Cl)c(F)nc(OCC(=O)O)c1Cl,0.964,1.01,1.05,1.03,0.96 (inactive),1.03 (inactive),1.04 (inactive),0.986 (inactive),0.955 (inactive),0.95 (inactive),1.01 (inactive),1.05 (inactive)
C=CC(N)=O [Acrylamide],0.971,0.969,0.977,0.973,0.995 (inactive),1.03 (inactive),0.999 (inactive),0.967 (inactive),0.987 (inactive),1.04 (inactive),0.972 (inactive),1.03 (inactive)
CC(COc1ccc(Oc2ccccc2)cc1)Oc1ccccn1 (centres undefined),1.06,0.987,1.01,0.945,1.02 (inactive),1.02 (inactive),1.06 (inactive),1.01 (inactive),1.03 (inactive),1.02 (inactive),1.02 (inactive),1.08 (inactive)
CN(C)C(CSS(=O)(=O)O)CSS(=O)(=O)O,1.11,0.998,0.99,0.931,1.01 (inactive),0.933 (inactive),1.02 (inactive),1.04 (inactive),0.999 (inactive),1.02 (inactive),0.988 (inactive),0.987 (inactive)
COc1ccc(Cc2nccc3cc(OC)c(OC)cc23)cc1OC [Papaverine hydrochloride],1.17,1.02,1.08,0.848,0.961 (inactive),1 (inactive),0.99 (inactive),0.964 (inactive),0.992 (inactive),1.22 (inactive),1.02 (inactive),1.06 (inactive)
O=C1C2CC=CCC2C(=O)N1SC(Cl)(Cl)Cl (centres undefined),0.923,1.04,0.972,0.931,1.02 (inactive),1.04 (inactive),1.04 (inactive),1 (inactive),0.956 (inactive),0.806 (inactive),0.999 (inactive),1.05 (inactive)
CON(C)C(=O)Nc1ccc(Cl)c(Cl)c1,1.07,1.01,1.01,1.07,0.924 (inactive),1.02 (inactive),0.969 (inactive),0.982 (inactive),1.02 (inactive),1.02 (inactive),1 (inactive),0.976 (inactive)
CO/C=C(/C(=O)OC)c1ccccc1Oc1cc(Oc2ccccc2C#N)ncn1,0.938,0.996,1.01,0.966,0.996 (inactive),1.02 (inactive),1.01 (inactive),1.04 (inactive),0.994 (inactive),0.962 (inactive),0.992 (inactive),1.01 (inactive)
C[N+](C)(C)CCCl,1.05,0.994,0.986,0.97,1.01 (inactive),1.03 (inactive),1.06 (inactive),0.949 (inactive),0.82 (inactive),0.863 (inactive),1.08 (inactive),1.06 (inactive)
CC1C=CC=CCCC=CC=CC=CC=CC(OC2OC(C)C(O)C(N)C2O)CC2OC(O)(CC(O)C(O)CCC(O)CC(O)CC(O)CC(=O)OC(C)C(C)C1O)CC(O)C2C(=O)O (centres undefined) [Nystatine],0.964,0.993,1.01,1.16,0.962 (inactive),0.989 (inactive),1.01 (inactive),0.999 (inactive),1 (inactive),1.05 (inactive),1.01 (inactive),0.998 (inactive)
Cc1c(COC(=O)[C@@H]2[C@H](/C=C(\Cl)C(F)(F)F)C2(C)C)cccc1-c1ccccc1 (racemic),1.05,1.09,0.978,1.13,1.02 (inactive),0.975 (inactive),1.03 (inactive),1 (inactive),0.953 (inactive),0.864 (inactive),0.989 (inactive),1.07 (inactive)
Cc1cc(C)c(C2=C(OC(=O)CC(C)(C)C)C3(CCCC3)OC2=O)c(C)c1,0.884,1.02,1.01,0.937,1 (inactive),0.972 (inactive),1.01 (inactive),1.01 (inactive),1.02 (inactive),0.983 (inactive),0.999 (inactive),1.01 (inactive)
CCCC(C)C1(CC)C(=O)NC(=O)NC1=O (centres undefined) [Pentobarbital],1.06,1.08,0.979,0.814,1.07 (inactive),0.993 (inactive),1.02 (inactive),1.1 (inactive),1.02 (inactive),1.01 (inactive),0.988 (inactive),1.04 (inactive)
CCC(=O)Nc1ccc(Cl)c(Cl)c1,0.942,0.949,0.942,1.01,1.11 (inactive),0.963 (inactive),1.02 (inactive),1.01 (inactive),0.863 (inactive),0.929 (inactive),1.16 (inactive),1.13 (inactive)
"CC(=O)OCC1=C(C(=O)O)N2C(=O)[C@@H](N)[C@H]2SC1 [Cephalosporanic acid, 7-amino]",1.05,1.05,0.979,0.924,1.07 (inactive),1.04 (inactive),0.949 (inactive),1.05 (inactive),1.01 (inactive),1 (inactive),0.985 (inactive),0.942 (inactive)
CCC(CC)Nc1c([N+](=O)[O-])cc(C)c(C)c1[N+](=O)[O-],1.11,1.01,0.983,1.02,1.07 (inactive),1.04 (inactive),0.998 (inactive),0.991 (inactive),1.01 (inactive),1.01 (inactive),0.992 (inactive),1.01 (inactive)
COc1ccc2c(c1)[C@]13CCCC[C@@H]1[C@H](C2)N(C)CC3 [Dextromethorphan hydrobromide monohydrate],1.05,0.975,1.05,0.761,0.977 (inactive),0.991 (inactive),0.998 (inactive),0.962 (inactive),0.999 (inactive),1.01 (inactive),1.02 (inactive),1.04 (inactive)
C[N+]12CCC(CC1)C(OC(=O)C(O)(c1ccccc1)c1ccccc1)C2 (centres undefined) [Clidinium bromide],1.02,1.04,1.07,1,0.975 (inactive),0.952 (inactive),1.03 (inactive),0.957 (inactive),0.981 (inactive),1 (inactive),1 (inactive),1.02 (inactive)
